Records with an inconclusive call do not appear. The source made the active and inactive calls. The call rests on the fitted dose curve; in most records, active means well fitted cell-killing curve with a large enough effect; inconclusive means small, poorly fitted or top-dose-only effect, or effect the other way; inactive means flat fitted curve, though single readings scatter. Where a SMILES comes first, the peptide text is derived from it. The star is where a group is joined. βNA = c1ccc2cc(N*)ccc2c1; Cbz = O=C(OCc1ccccc1)*
Legend:
Experiment in all cases: Primary qHTS to identify gynecologic anti-cancer compounds using libraries of approved drugs and bioactive compounds (AID 1345084); further: nearly all actives have a fitted effect of over 55% in size
C33A = settings: Gynecologic cancer cell panel viability, ATPlite luminescence, 48 h; series mostly up to 57.5 µM
Procedure, shortened: (§1)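 Luminescence from the ATPlite ATP-monitoring reagent indicates viable cell number; lower signal means cytotoxicity. Cells received compound 16 h after seeding and were exposed for 48 h across five concentrations.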

CAOV3 = settings: Gynecologic cancer cell panel viability, ATPlite luminescence, 48 h; series mostly up to 57.5 µM
Procedure, shortened: as §1

CASKI = settings: Gynecologic cancer cell panel viability, ATPlite luminescence, 48 h; series mostly up to 57.5 µM
Procedure, shortened: as §1

Es-2 = settings: Gynecologic cancer cell panel viability, ATPlite luminescence, 48 h; series mostly up to 57.5 µM
Procedure, shortened: as §1

HeLa = settings: Gynecologic cancer cell panel viability, ATPlite luminescence, 48 h; series mostly up to 57.5 µM
Procedure, shortened: as §1

Hek293T = settings: Gynecologic cancer cell panel viability, ATPlite luminescence, 48 h, control line for the selectivity index; series mostly up to 57.5 µM
Procedure, shortened: as §1

JEG-3 = settings: Gynecologic cancer cell panel viability, ATPlite luminescence, 48 h; series mostly up to 57.5 µM
Procedure, shortened: as §1

OV90 = settings: Gynecologic cancer cell panel viability, ATPlite luminescence, 48 h; series mostly up to 57.5 µM
Procedure, shortened: as §1

PA-1 = settings: Gynecologic cancer cell panel viability, ATPlite luminescence, 48 h; series mostly up to 57.5 µM
Procedure, shortened: as §1

SKOV3 = settings: Gynecologic cancer cell panel viability, ATPlite luminescence, 48 h; series mostly up to 57.5 µM
Procedure, shortened: as §1

Tov-21-G = settings: Gynecologic cancer cell panel viability, ATPlite luminescence, 48 h; series mostly up to 57.5 µM
Procedure, shortened: as §1

Tov112D = settings: Gynecologic cancer cell panel viability, ATPlite luminescence, 48 h; series mostly up to 57.5 µM
Procedure, shortened: as §1

Measured: Potency

C[C@@H]1O[C@@H](O[C@H]2[C@@H]3C=CO[C@@H](O[C@@H]4O[C@H](CO)[C@@H](O)[C@H](O)[C@H]4O)[C@@H]3[C@@]3(CO)O[C@@H]23)[C@H](O)[C@H](OC(=O)/C=C/c2ccc(O)cc2)[C@H]1OC(=O)/C=C/c1ccc(O)cc1
inactive: all assays above

O=C(/C=C/c1ccc(O)cc1)O[C@H]1[C@H](OC2CCCCC2O)O[C@H](CO)[C@@H](O)[C@@H]1O (stereo partly specified)
inactive: all assays above

COC(=O)C1(O)C(OC(C)=O)CCC2C3(CC(c4ccoc4)OC3=O)C(C)=CCC21C(=O)OC (stereo unspecified)
inactive: all assays above

C=C1CCC2C(C)(C)CC(=O)CC2(C)C1CCC(C)CCO (stereo unspecified)
inactive: all assays above

C[C@H]1CCN2C[C@]34C[C@@]5(C(=O)Nc6c5ccc5c6OC=CC(C)(C)O5)C(C)(C)C3C[C@]12C(=O)N4C (stereo partly specified)
inactive: all assays above

CN(C)CCC[C@]1(c2ccc(F)cc2)OCc2cc(C#N)ccc21
inactive: all assays above

COC(=O)C1=C[C@@H](O)[C@@H](O)[C@H](O[C@@H]2O[C@H](CO)[C@@H](O)[C@H](O)[C@H]2OC(=O)/C=C/c2ccccc2)C1
inactive: all assays above

CC(C)CC(NC(=O)OCc1ccccc1)C(=O)NC(CC(C)C)C(=O)NC(CCC(=O)O)C(=O)Nc1ccc2ccccc2c1 (stereo not drawn) (Cbz-Leu-Leu-Glu-βNA; configuration not given here)
inactive: all assays above

O=C(N[C@@H]1CC[C@@H](c2cccc(F)c2F)CN(CC(F)(F)F)C1=O)N1CCC(n2c(=O)[nH]c3ncccc32)CC1
inactive: all assays above

CC(C(=O)Nc1cc(C#N)ccc1CCCC(=O)O)c1ccc(F)c2ccccc12 (stereo unspecified)
inactive: all assays above

O=C(/C=C/c1ccc(O)cc1)OC[C@H]1O[C@@H](O/C(=C\c2ccccc2)C(=O)O)[C@H](O)[C@@H](O)[C@@H]1O
inactive: all assays above

CN1CCN(C(=O)c2cc3cc(Cl)ccc3[nH]2)CC1
inactive: all assays above

COc1c2c(c(C)c3c1C(=O)OC3)OC1(C)CC(O)C34OC(OC)(CCC3(C)C1C2)OC4(C)CO (stereo unspecified)
inactive: all assays above

Source: PubChem BioAssay (NCATS)
